Assay outcomes from PubChem.
D1 potentiator: Potentiators of Human D1 Dopamine Receptor: qHTS | AID 504651, 2011 | D(1A) dopamine receptor (Homo sapiens), P21728 | HEK293 TREx D1 cells, calcium flux, dopamine EC20 potentiation | potentiation, % at 10 µM | actives 0.036% (n = 360,000); in the data active means potentiation above about 30%; further: 0% is about no effect
USP1 inh: Inhibitors of USP1/UAF1: Primary Screen | Potency, µM (doses to about 57.1 µM), for the others: at the top dose activity change, negative = inhibition, hits mostly inhibitors | recombinant USP1/UAF1, Ub-Rhodamine cleavage fluorescence | actives 0.23% (n = 390,000) | Ubiquitin carboxyl-terminal hydrolase 1 (Homo sapiens), O94782; further: potency means the concentration at half of the fitted maximal effect; on the % scale 0 is the no-effect control and ±100 the full control effect; nearly all actives have a fitted effect of over 60% in size
Target sequence (O94782 whole entry, looked up): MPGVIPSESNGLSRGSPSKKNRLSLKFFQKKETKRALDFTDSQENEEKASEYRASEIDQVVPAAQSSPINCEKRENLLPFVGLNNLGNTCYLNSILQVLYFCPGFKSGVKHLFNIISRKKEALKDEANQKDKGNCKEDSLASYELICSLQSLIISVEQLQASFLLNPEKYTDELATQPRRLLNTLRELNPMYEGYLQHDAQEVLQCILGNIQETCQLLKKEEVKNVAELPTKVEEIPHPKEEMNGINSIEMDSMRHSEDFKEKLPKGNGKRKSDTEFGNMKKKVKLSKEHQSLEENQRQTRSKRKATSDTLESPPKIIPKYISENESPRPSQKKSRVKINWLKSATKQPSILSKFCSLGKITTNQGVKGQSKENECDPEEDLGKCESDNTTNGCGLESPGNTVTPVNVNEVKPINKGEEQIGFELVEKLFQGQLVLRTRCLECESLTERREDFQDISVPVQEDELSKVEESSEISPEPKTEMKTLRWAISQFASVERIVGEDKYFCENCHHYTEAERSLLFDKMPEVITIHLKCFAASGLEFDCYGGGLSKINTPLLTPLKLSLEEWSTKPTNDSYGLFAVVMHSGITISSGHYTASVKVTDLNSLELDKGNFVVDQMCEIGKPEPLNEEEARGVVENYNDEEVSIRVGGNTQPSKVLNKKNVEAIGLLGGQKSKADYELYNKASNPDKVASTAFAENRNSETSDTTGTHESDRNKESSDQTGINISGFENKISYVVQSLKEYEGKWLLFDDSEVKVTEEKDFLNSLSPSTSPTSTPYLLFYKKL
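Step one: compound is pinned into 1nM USP1/UAF1 in HEPES pH 7.8 buffer with TCEP. Step two: 15 min room-temperature incubation. Step three: Ub-Rho (150nM final) starts cleavage, tracked by fluorescence over six one-minute reads.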
D1 agonist: Allosteric Agonists of the Human D1 Dopamine Receptor: qHTS | activation, % at 2 µM | actives 1% (n = 360,000) | HEK293 T-REx D1 cells, calcium flux, agonist mode | AID 504660, 2011; in the data active means activation above about 30%; further: 0% is about no effect
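Agonism was scored from calcium flux recorded over 180 s (1 read/s) after pintool compound addition, following a 10-cycle baseline. Cells were inducible force-coupled HEK293 TREx D1, plated overnight at 30 C and loaded with no-wash calcium dye.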
D1 antag: Antagonist of Human D 1 Dopamine Receptor: qHTS; D(1A) dopamine receptor (Homo sapiens), P21728; HEK293 TREx D1 cells, calcium flux, dopamine EC80; active compounds read low; activity change, negative = inhibition, % at 10 µM; actives 3.2% (n = 360,000); in the data active means activity change below about -30%; further: on the % scale 0 is the no-effect control and ±100 the full control effect
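After overnight tetracycline induction at 30 C, force-coupled D1 HEK293 cells took up a no-wash calcium dye at room temperature. Compounds were added and monitored 180 s, and the response to EC80 dopamine was then recorded.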
TRHR agonist-1: qHTS for Small Molecule Agonists and Allosteric Enhancers of Human TRH Receptor: Primary Screen for Agonists; Thyrotropin-releasing hormone receptor (Homo sapiens), P34981; TRHR cells, calcium flux fluo-8, FDSS agonist mode; activation, % at 2 µM; actives 0.18% (n = 360,000); in the data active means activation above about 30%; further: 0% is about no effect
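In this calcium-flux screen, cells bearing human TRHR are dye-loaded with fluo-8, baselined for 10 cycles, then exposed to library compounds; positive kinetic calcium responses during the agonist phase mark hits, with TRH as control.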
TRHR enhancer-1: qHTS for Small Molecule Agonists and Allosteric Enhancers of Human TRH Receptor: Primary Screen for Enhancers; actives 0.66% (n = 360,000); TRHR cells, fluo-8 calcium fluorescence, EC20 TRH enhancement; enhancement, % at 2 µM; in the data active means enhancement above about 30%; further: 0% is about no effect
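Enhancer read-out: after compound pinning and an initial kinetic agonist-mode read, an EC20 of TRH (10 nM final) was injected and fluo-8 calcium signal (Ex 480/Em 530) followed at 1 s/cycle for 100 cycles in TRHR-expressing cells.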
TRHR enhancer-2: qHTS for Small Molecule Agonists and Allosteric Enhancers of Human TRH Receptor: Confirmation Screen for Enhancers; shares compounds with TRHR enhancer-1; activity change, negative = inhibition, % at 46.1 µM; 970 tested, under 10 active; TRH receptor cell assay, enhancer confirmation qHTS;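 further: compound effect scored on response to added TRH at EC20 of 10 nM; 0% is about no effect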
TRHR agonist-2: qHTS for Small Molecule Agonists and Allosteric Enhancers of Human TRH Receptor: Confirmation Screen for Agonists | Potency, µM (titrated, usually from 46.1 µM), for the others: at the top dose activation, most hits filed as activators | shares compounds with TRHR enhancer-1 | actives 8% (n = 970) | TRHR-expressing cells, agonist activation read-out; further: potency means the concentration at half of the fitted maximal effect; 0% is about no effect; nearly all actives have a fitted effect of over 75% in size
Starred values were filed as active, the others as inactive; ? = inconclusive; · = no result given. Shown are actives, neighbours in structure and some others; about 4.4% of the full set was active somewhere. Unless noted, the call rests on the fitted dose curve; in most records, active means well fitted curve in the direction sought with a large enough effect; inconclusive means small, poorly fitted or top-dose-only effect, or another doubt; inactive means no such curve, though single readings can be large; an effect the other way counts as inactive or inconclusive.

SMILES	D1 potentiator	USP1 inh	D1 agonist	D1 antag	TRHR agonist-1	TRHR enhancer-1	TRHR enhancer-2	TRHR agonist-2
c1ccc2c(c1)CCN(c1ncnc3nc[nH]c13)C2	1	-17%	2	0	0	3	·	·
NC(=O)[C@@H]1CCCN1C(=O)[C@@H](Cc1cnc[nH]1)NC(=O)[C@@H]1CCC(=O)N1	0	-15%	13	4	85*	-12	-25	0.015µM*
Cc1cccc(NS(=O)(=O)c2cc3c4c(c2)CCN4C(=O)CC3)c1C	-5	-12%	4	11	0	45*	7	-1%
Cn1c(=O)oc2cc(S(=O)(=O)Nc3ccc(Cl)cc3)ccc21	6	-14%	2	4	1	-3	·	·
Cc1cc(C)nc(NS(=O)(=O)c2ccc(NC(=O)COc3ccc(C(C)(C)C)cc3)cc2)n1	2	-16%	0	8	-1	7	·	·
O=C(NCc1ccccc1)C1=C[C@H](c2coc3ccccc3c2=O)C[C@H](OCc2ccc(CO)cc2)O1	1	-16%	4	6	1	5	·	·
Cc1ccc(S(=O)(=O)N2CCOCC2)cc1C(=O)OCc1nnc(-c2ccccc2)o1	-8	-12%	0	-13	-1	0	·	·
COc1ccc(NC(=O)c2ccc3ccccc3c2)cc1	-9	-9%	17	-4	-1	54*	6	0%
CCC(C)NC(=O)Cn1c(=O)n(CCCC(=O)NCc2ccc(C)cc2)c(=O)c2ccccc21 (configuration not stated)	-4	?	0	7	-1	1	·	·
CCN1C(=O)c2ccccc2S(=O)(=O)c2ccc(C(=O)NC(C)C)cc21	-12	-23%	0	-25	1	53*	-3	0%
COc1cccc(NS(=O)(=O)c2ccc3c(c2)N(C(C)=O)CCO3)c1	-5	-12%	5	-11	0	104*	-1	-1%
CCCc1noc(-c2ccc(NCc3ccc(C)cc3)c([N+](=O)[O-])c2)n1	2	-8%	1	-7	0	0	·	·
COc1nc(-c2ccccc2)ccc1-c1noc(-c2ccc(F)cc2)n1	-4	·	2	-2	0	-1	·	·
COc1cc(/C=C(/C#N)C(=O)NC(C)c2ccccc2)cc(OC)c1O (configuration not stated)	1	0%	95*	4	118*	0	8	21µM*
CCc1ccc(-n2nc3ccc(NC(=O)c4cc5ccccc5o4)cc3n2)cc1	1	-6%	1	9	0	7	·	·
CC(=O)N1CCc2cc(S(=O)(=O)NC(CC(C)C)C(=O)NCCc3ccccc3)ccc21 (configuration not stated)	-1	-10%	-1	14	-1	8	·	·
O=C(Nc1cc(-c2nc3cc(Cl)ccc3o2)ccc1Cl)c1cccc2ccccc12	1	0%	-1	-8	1	0	·	·
Cn1c(CN2CCCC2)nc2cc(NC(=O)c3ccco3)ccc21	-5	4%	0	-10	0	55*	-3	-1%
O=C(C1CC(=O)N(c2ccc3c(c2)OCCO3)C1)N1CCN(Cc2ccccc2F)CC1 (configuration not stated)	-5	-13%	0	17	0	48*	3	-1%
CCCCCCCCC(=O)N/N=C/c1ccccn1	-3	1%	0	-3	0	9	·	·
CCSc1ccccc1C(=O)N1CCN(c2ccccc2F)CC1	-3	-20%	3	-2	0	42*	6	-1%
Cc1cccc(NS(=O)(=O)c2ccc(C)c(C(=O)NCC(c3cccs3)N(C)C)c2)c1 (configuration not stated)	1	-7%	12	0	1	42*	2	3%
CCOc1cccc(NC(=O)C2CC(=O)NC(=Nc3ccccc3)S2)c1 (configuration not stated)	2	-18%	3	-9	0	84*	0	2%
Cc1ccccc1-c1noc(-c2ccccc2C(=O)NCc2ccco2)n1	-4	-9%	12	1	0	4	·	·
CC1CCCC(NC(=O)C2c3ccccc3C(=O)N2Cc2cccs2)C1C (configuration not stated)	-4	-9%	0	5	0	44*	-14	1%
SMILES	D1 potentiator	USP1 inh	D1 agonist	D1 antag	TRHR agonist-1	TRHR enhancer-1	TRHR enhancer-2	TRHR agonist-2
Cc1ccc(C(=O)NCC(=O)OCc2csc(-c3ccccc3)n2)cc1	1	-9%	6	8	-1	3	·	·
Cc1ccccc1NS(=O)(=O)c1ccc2c3c(cccc13)C(=O)N2C	0	-7%	2	-7	-1	61*	-9	0%
S=C(NCc1cccnc1)Nc1cc(Cl)cc(Cl)c1	-4	-5%	16	-7	2	-6	·	·
NS(=O)(=O)c1ccc(NC(=O)COC(=O)c2cn(-c3ccccc3)nc2-c2ccc(F)cc2)cc1	-4	1%	6	0	1	45*	-8	?
Cc1ccc(NC(c2nnc(-c3ccccc3)o2)c2ccccc2F)c(Cl)c1 (configuration not stated)	-2	-14%	4	4	1	-2	·	·
CCn1c2ccccc2c2cc(CNCCCN3CCOCC3)ccc21	-4	-19%	5	-8	0	43*	14	3%
CCC(C(=O)NCc1ccc2c(c1)CCN2C(=O)c1ccc(F)cc1)c1ccccc1 (configuration not stated)	-5	-18%	0	-17	-1	-4	·	·
CCCC(=O)Nc1cccc2c1CCCC2	-11	-6%	3	-18	0	49*	-1	0%
O=c1c2ccccc2c(/C=N/NS(=O)(=O)c2ccccc2)c(O)n1-c1ccccn1	-6	-25%	21	5	32*	27	-6	4%
CCCNc1nc(NCc2ccccc2OC)c2cnn(C)c2n1	1	-18%	-2	-5	-1	1	·	·
